Reference: PubChem BioAssay (NCATS)
Records with an inconclusive call do not appear. Unmarked numbers belong to inactive results. Some of the results follow. The source made the active and inactive calls. Unless noted, calls follow the shape of the dose curve; as a rule, active = well fitted curve in the direction sought with a large enough effect; inconclusive = small, poorly fitted or top-dose-only effect, or another doubt; inactive = no such curve, though single readings can be large; an effect the other way counts as inactive or inconclusive.

Target: Vitamin D3 receptor (Homo sapiens) (UniProt P11473)
Sequence (P11473 whole entry, looked up): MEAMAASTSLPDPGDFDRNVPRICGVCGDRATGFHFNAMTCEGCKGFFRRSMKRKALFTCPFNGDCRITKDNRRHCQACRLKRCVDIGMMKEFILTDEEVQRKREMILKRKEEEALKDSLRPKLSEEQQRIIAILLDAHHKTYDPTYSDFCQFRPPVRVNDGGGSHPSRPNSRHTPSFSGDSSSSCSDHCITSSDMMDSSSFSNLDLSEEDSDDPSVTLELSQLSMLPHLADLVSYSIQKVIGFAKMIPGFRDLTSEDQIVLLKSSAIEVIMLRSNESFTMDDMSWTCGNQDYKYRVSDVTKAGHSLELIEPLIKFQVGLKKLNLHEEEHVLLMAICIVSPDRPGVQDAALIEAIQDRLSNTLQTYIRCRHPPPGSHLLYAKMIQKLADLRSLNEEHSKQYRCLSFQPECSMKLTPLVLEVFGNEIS
Assay: qHTS for Inhibitors of the vitamin D receptor (VDR): Hit Validation using a Beta-Lactamase Assay (AID 602202); also: % is scaled to controls: 0 for no effect and ±100 for the full control effect
Details: VDR beta-lactamase reporter cells, FRET ratio; series mostly up to 46.1 µM; activity change, negative = inhibition: at the top concentration
Source text: The vitamin D receptor (VDR) is a ligand-activated transcription factor and is partially responsible for the regulation of the endocrine system. This includes the transcriptional regulation of genes involved in the production of the parathyroid hormone (PTH) and the regulation of the blood calcium level. High levels of PHT can cause hypercalcemia in the case of primary and tertiary hyperparathyroidism. The VDR-mediated gene regulation, activated by its ligand 1,25-dihydroxyvitamin D3 (1,25-(OH)2D3), is governed by the recruitment of coactivators. Our hypothesis is that small molecules, with the ability to inhibit the interaction between VDR and certain coactivators, are able to selectively modulate VDR-mediated transcription. Our long term objective is the application these VDR-coactivator inhibitors to study the role of VDR-coactivator binding for specific VDR regulated genes. Ultimately, these molecules can be developed into new treatments for hypercalcemic hyperparathyroidism. No small molecule or non-peptide inhibitors are known for the VDR-coactivator interaction.
In a collaboration between the University of Wisconsin, Milwaukee and the NIH Chemical Genomics Center (NCGC) a HTS-compatible enzymatic assay was developed. The assay uses fluorescence polarization as its read-out to measure the inhibition between VDR and coregulator peptide SRC2-3 exerted by small molecules. This assay was used to screen the NIH Molecular Libraries Small Molecule Repository (MLSMR). The cell-based VDR transcription assay was carried out with commercially available stably transfected HEK293 cells. […] Successful activation is detected by a decrease in time-resolved fluorescence resonance energy transfer (TR-FRET) caused by enzymatic cleavage of fluorescent betalactam substrate added after 24h incubation. The cleaved substrate concentration was quantified by measuring the fluorescence emission at 447 nm. […]

Q: With Cc1ccnc(-n2c(C)cc(/C=C3\C(=O)NC(=S)N(C)C3=O)c2C)c1 as the compound, how does the “activity change, negative = inhibition” value read?
A: 26.5%

Q: With O=C1NC(=O)N(c2ccccc2)C(=O)/C1=C/c1ccc([N+](=O)[O-])s1 as the compound, how does the “activity change, negative = inhibition” value read?
A: 11.1%

Q: For O=C(O)CCn1cc(C=C2C(=O)NC(=S)NC2=O)c(-c2cccc(Br)c2)n1, which “activity change, negative = inhibition” value is on record?
A: -2.37%

System: not listed separately
Assay: qHTS assay for small molecule agonists of the antioxidant response element (ARE) signaling pathway (AID 651741; active = well fitted activation curve with a large enough effect in the signal ratio; the % refers to the signal ratio; also: potency is read from the fitted curve at half-maximal effect)
Details: HepG2 ARE-bla reporter, beta-lactamase FRET ratio, 16 h; series mostly up to 96 µM; activation: at the top concentration
Summary of the method: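 Quantitative HTS in HepG2 cells stably expressing an ARE-beta-lactamase reporter; 16 h compound exposure at 37 C, followed by 2 h room-temperature incubation with LiveBLAzer B/G FRET substrate and fluorescence measurement.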

Q: With ClC1=C(Cl)[C@]2(Cl)[C@H]3[C@H]([C@@H]4C=C[C@H]3C4)[C@]1(Cl)C2(Cl)Cl as the compound, how does the Potency read?
A: 61.1 µM (active)

Q: For CON=C(C(=O)OC)c1ccccc1CO/N=C(\C)c1cccc(C(F)(F)F)c1, which Potency is on record?
A: 8.63 µM (active)

Q: For CC(C)[C@H](C(=O)O[C@H](C#N)c1cccc(Oc2ccccc2)c1)c1ccc(Cl)cc1, which Potency is on record?
A: 61.1 µM (active)

System: not listed separately
Assay: qHTS assay for small molecule activators of the p53 signaling pathway (AID 651743; active = well fitted activation curve with a large enough effect in the signal ratio, not every such curve was filed as active; the % refers to the signal ratio; also: potency is read from the fitted curve at half-maximal effect; as to activation: % of control where 0% means no effect)
Details: HCT-116 p53RE-bla, beta-lactamase FRET ratio, 16 h; activation: stronger effect = higher value
Summary of the method: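 Read-out is fluorescence intensity from the LiveBLAzer B/G FRET substrate, added for 2 hours at room temperature after HCT-116 p53RE-bla cells had been incubated with compounds for 16 hours at 37 C.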

Q: Which activation does the source give for CC(C)NC(=O)N1CC(=O)N(c2cc(Cl)cc(Cl)c2)C1=O here?
A: -1.23%

Q: Which activation does the source give for ClC1=C(Cl)[C@]2(Cl)[C@H]3[C@H]([C@@H]4C=C[C@H]3C4)[C@]1(Cl)C2(Cl)Cl here?
A: -0.297%

Q: Which activation does the source give for CC(C1CC1)C(O)(Cn1cncn1)c1ccc(Cl)cc1 (stereo not drawn) here?
A: -2.39%

Q: For CON=C(C(=O)OC)c1ccccc1CO/N=C(\C)c1cccc(C(F)(F)F)c1, which Potency is on record?
A: 5.01 µM (active)

Q: For CC(C)[C@H](C(=O)O[C@H](C#N)c1cccc(Oc2ccccc2)c1)c1ccc(Cl)cc1, which activation is on record?
A: -0.0449%

Q: For CC(C)C(C(=O)OC(C#N)c1cccc(Oc2ccccc2)c1)c1ccc(Cl)cc1 (stereo not drawn), which activation is on record?
A: 0.961%

System: not listed separately
Assay: qHTS assay for small molecule activators of the nuclear factor-kappa B (NF-kB) signaling pathway (AID 651749; active = well fitted activation curve with a large enough effect in the signal ratio; the % refers to the signal ratio; also: % of control where 0% means no effect)
Details: NF-kB-bla ME-180 cells, beta-lactamase FRET ratio, 16 h; activation: stronger effect = higher value
Summary of the method: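 Readout: beta-lactamase reporter driven by an NF-kB response element, detected fluorescently as loss of FRET. Cells were the ME-180 line, treated 16 hr at 37C with pin-transferred compound.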

Q: For CC(C)NC(=O)N1CC(=O)N(c2cc(Cl)cc(Cl)c2)C1=O, which activation is on record?
A: -3.11%

Q: Which activation does the source give for CC(C1CC1)C(O)(Cn1cncn1)c1ccc(Cl)cc1 (stereo not drawn) here?
A: -1.89%

Q: With CON=C(C(=O)OC)c1ccccc1CO/N=C(\C)c1cccc(C(F)(F)F)c1 as the compound, how does the activation read?
A: 3.5%

System: not listed separately
Assay: qHTS assay for environmental chemicals that activate the Aryl hydrocarbon Receptor (AhR) signaling pathway (AID 651777); also: nearly all actives have a fitted effect of over 15% in size; also: potency is read from the fitted curve at half-maximal effect; as to activation: % of control where 0% means no effect
Details: 1A2-DRE human hepatoma cells, luciferase, 24 h; activation: stronger effect = higher value
Summary of the method: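 Luminescence (One-Glo, 30 min, room temperature) reports AhR-driven luciferase in stably transfected human hepatoma cells bearing DRE and CYP1A2 promoter. Cells (1,200/well) were treated with compound for 24 hr at 37 C in qHTS format.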

Q: Which Potency does the source give for O=C(Nc1ccccc1)c1ccccc1O here?
A: 44.7 µM (active)

Q: For CC(C)NC(=O)N1CC(=O)N(c2cc(Cl)cc(Cl)c2)C1=O, which activation is on record?
A: 14.5%

Q: With ClC1=C(Cl)[C@]2(Cl)[C@H]3[C@H]([C@@H]4C=C[C@H]3C4)[C@]1(Cl)C2(Cl)Cl as the compound, how does the activation read?
A: 0.0639%

Q: Which activation does the source give for CC(C1CC1)C(O)(Cn1cncn1)c1ccc(Cl)cc1 (stereo not drawn) here?
A: 1.13%

Q: For CC(C)[C@H](C(=O)O[C@H](C#N)c1cccc(Oc2ccccc2)c1)c1ccc(Cl)cc1, which activation is on record?
A: 0.849%

Q: With CCOCn1c(-c2ccc(Cl)cc2)c(C#N)c(Br)c1C(F)(F)F as the compound, how does the activation read?
A: -4.34%

Q: Which activation does the source give for CC(C)C(C(=O)OC(C#N)c1cccc(Oc2ccccc2)c1)c1ccc(Cl)cc1 (stereo not drawn) here?
A: 2.62%

Q: With N#CC(Br)(Br)C(N)=O as the compound, how does the activation read?
A: -0.328%
